Screens: PubChem BioAssay, National Center for Advancing Translational Sciences (NCATS)
HepG2 tox-1: qHTS for Inhibitors of TGF-b: Cytotox Counterscreen | HepG2 CAGA-GFP viability, ATP luminescence, 18 h | Potency, µM (titrated, usually from 46.1 µM), inactives show at the highest dose activity change, negative = cytotoxicity, actives largely listed as cytotoxic | 0.76% of 410,000 active; note: potency is the fitted concentration of half-maximal effect
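CellTiter-Glo luminescence gave cytotoxicity after 18 hours at 37 degrees C. The cells were HepG2 CAGA-GFP in 1% FBS DMEM, stimulated with 500 pg/mL TGF-beta after compound addition. %Activity was normalised to no-cell wells (complete cell-killing) and DMSO (no toxicity), and curves were fitted and classified.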
TGFb SMAD3 inh: qHTS for Inhibitors of TGF-b. Potency, µM (titrated, usually from 46.1 µM), for inactives: at the highest dose activity, negative = inhibition, hits mostly inhibitors. HepG2 CAGA-GFP TGF-b/SMAD3 reporter, GFP fluorescence, 18 h; TGF-beta stimulated, 500 pg/mL final. 1.2% of 410,000 active; note: potency is the fitted concentration of half-maximal effect; % is set by controls: 0 for no effect and ±100 for the full control effect; nearly all actives have a fitted effect of over 65% in size
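TGF-beta reporter screen: HEPG2 CAGA-GFP, 1% FBS, 500 pg/mL TGF-beta final, 18 h; per-cell GFP summed per well; curves fitted and categorized by class.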
LDHA inh: qHTS assay for inhibitors of human lactate dehydrogenase; 0.15% of 480,000 active; AID 1347041, 2019; activity change, % (values are at about 110 or 230 µM); L-lactate dehydrogenase A chain (Homo sapiens), P00338; purified LDHA, NADH/diaphorase-resazurin fluorescence; stronger effect = lower value; in the data active = activity change below about -30%; inconclusive = mostly about -25% to -30%;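 note: plate controls were DMSO wells for no effect and wells without enzyme for full effect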
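Enzyme activity of human lactate dehydrogenase 5 (2 nM; 0.06 mM NADH, 0.2 mM pyruvate, 5 min, RT) is measured via a resazurin/diaphorase fluorescence readout of residual NADH.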
ATXN2 expr inh: Primary qHTS for Inhibitors of ATXN expression | HEK-293 ATXN2-luciferase reporter, luminescence, 24 h | Potency, µM (series often up to 57 µM), for the others: at the highest dose activity change, negative = inhibition, usual class: inhibitors | 0.72% of 360,000 active; note: potency is the fitted concentration of half-maximal effect; % is set by controls: 0 for no effect and ±100 for the full control effect; nearly all actives have a fitted effect of over 55% in size
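qHTS (up to 57 uM final) was run with 24 h compound exposure of reporter cells at 37 °C. Each well was multiplexed: SteadyGlo luminescence measured ATXN2-luciferase expression after a fluorogenic Gly-Phe-AFC viability readout (25 uM final).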
ATXN viability: Viability Counterscreen for Primary qHTS for Inhibitors of ATXN expression; Potency, µM (doses to about 56.7 µM), most hits filed as cytotoxic; S2 cells (HEK-293 line with an ATXN2-luciferase reporter) viability, CellTiter-Fluor protease fluorescence, 24 h; AID 651635, 2014; 0.49% of 400,000 active; note: potency is the fitted concentration of half-maximal effect; nearly all actives have a fitted effect of over 40% in size
mIDH1 inhibitor: qHTS for Inhibitors of mutant isocitrate dehydrogenase 1 (IDH1): qHTS. IDH1-R132H enzyme, NADPH consumption, diaphorase/resazurin fluorescence. Potency, µM (doses to about 76.6 µM), without a hit: at the top dose activity change, negative = inhibition, actives largely listed as inhibitors. 0.093% of 390,000 active; note: potency is the fitted concentration of half-maximal effect; % is set by controls: 0 for no effect and ±100 for the full control effect; nearly all actives have a fitted effect of over 65% in size
Target sequence (O75874 whole entry R132H, stated change not applied): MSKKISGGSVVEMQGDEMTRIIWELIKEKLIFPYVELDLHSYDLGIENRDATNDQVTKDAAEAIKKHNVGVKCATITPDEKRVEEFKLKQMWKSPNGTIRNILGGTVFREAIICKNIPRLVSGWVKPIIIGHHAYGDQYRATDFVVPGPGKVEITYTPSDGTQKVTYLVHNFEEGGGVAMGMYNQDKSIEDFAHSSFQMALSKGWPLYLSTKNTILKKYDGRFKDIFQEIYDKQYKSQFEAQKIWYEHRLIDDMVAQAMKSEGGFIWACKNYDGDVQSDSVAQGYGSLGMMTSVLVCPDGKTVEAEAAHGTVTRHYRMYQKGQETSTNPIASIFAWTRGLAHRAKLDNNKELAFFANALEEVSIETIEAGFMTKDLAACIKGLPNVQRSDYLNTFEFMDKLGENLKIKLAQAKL
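IDH1-R132H (0.5 ug/mL) preincubated 30 min with compound, then NADPH (0.016 mM) and alpha-KG (2 mM) added; 80 min at RT, pH 7.5. Remaining NADPH coupled via diaphorase/resazurin to fluorescence (540/590 nm); concentration-response curves normalized to no-enzyme control.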
TGFb confirm: qHTS for Inhibitors of TGF-b: Confirmation of Cherry Picks; HepG2 CAGA-GFP TGF-b reporter, GFP fluorescence, 18 h; cells stimulated with TGF-beta, 500 pg/mL; Potency, µM (titrated, usually from 46.1 µM), for inactives: top-dose activity, negative = inhibition, hits mostly inhibitors; 63% of 1,600 active; shares compounds with TGFb SMAD3 inh; note: potency is the fitted concentration of half-maximal effect; % is set by controls: 0 for no effect and ±100 for the full control effect; nearly all actives have a fitted effect of over 65% in size
HepG2 tox-2: qHTS for Inhibitors of TGF-b: Cytotox Counterscreen for Cherry Picks. AID 720535, 2013. 27% of 1,600 active. HepG2 CAGA-GFP viability, ATP luminescence, 18 h; cells stimulated with TGF-beta, 500 pg/mL. Potency, µM (titrated, usually from 46.1 µM), for the others: top-dose activity, negative = cytotoxicity, usual class: inhibitors. shares compounds with TGFb SMAD3 inh; note: potency is the fitted concentration of half-maximal effect; % is set by controls: 0 for no effect and ±100 for the full control effect; nearly all actives have a fitted effect of over 70% in size
CCL64 TGFb inh: qHTS for Inhibitors of TGF-b: CCL64 Cells Orthogonal Assay for Cherry Picks; shares compounds with TGFb SMAD3 inh; Potency, µM (top dose mostly 46.1 µM), for inactives: at the top dose activity, negative = inhibition, hits mostly inhibitors; CCL64 CAGA-GFP reporter, TGF-b stimulated, GFP fluorescence, 18 h; 41% of 1,600 active; note: potency is the fitted concentration of half-maximal effect; nearly all actives have a fitted effect of over 65% in size
COP TGFb inh: qHTS for Inhibitors of TGF-b: Hit Validation in HepG2 Cells using COP promoter | 3% of 1,600 active | HepG2 COP-GFP TGF-b reporter, GFP fluorescence, 18 h; cells stimulated by added recombinant TGF-beta | shares compounds with TGFb SMAD3 inh | Potency, µM (top dose mostly 46.1 µM), for the others: top-dose activity, negative = inhibition, usual class: inhibitors; note: potency is the fitted concentration of half-maximal effect; nearly all actives have a fitted effect of over 70% in size
* = called active by the depositor; i = inactive; ? = inconclusive; . = no result shown. Only some compounds are listed: those with a hit (about 2.2% of all), similar ones and a draw of the others. Unless noted, calls come from the whole dose curve; as a rule, active = well fitted curve in the direction sought with a large enough effect; inconclusive = small, poorly fitted or top-dose-only effect, or another doubt; inactive = no such curve, though single readings can be large; an effect the other way counts as inactive or inconclusive.

SMILES	HepG2 tox-1	TGFb SMAD3 inh	LDHA inh	ATXN2 expr inh	ATXN viability	mIDH1 inhibitor	TGFb confirm	HepG2 tox-2	CCL64 TGFb inh	COP TGFb inh
N/C(=N\OC(=O)c1ccoc1)c1ccc(Br)cc1	4%	-18%	1	18%	i	-5%	.	.	.	.
CN(CCOc1ccccc1)C(=O)C1CCN(C(=O)c2ccc(F)cc2)CC1	0%	?	-6	-5%	i	6%	-16%	10%	-4%	12%
CN(Cc1nc2ccccc2[nH]1)C(=O)C1CCC(=O)N(CCc2cccc(F)c2)C1 (configuration not stated)	-6%	-7%	-8	3%	i	0%	.	.	.	.
COc1cccc(C(O)c2nc(-c3cccc(C(F)(F)F)c3)cs2)c1 (configuration not stated)	-40%	?	-1	-24%	?	.	.	.	.	.
Cc1c(C(=O)Nc2nonc2-c2ccc(F)cc2)oc2ccc(F)cc12	-28%	11µM*	-3	28µM*	?	4%	13µM*	?	?	56%
O=S(=O)(c1ccccc1F)N1CCN(Cc2cc3c(cc2Br)OCCO3)CC1	0%	13µM*	-3	-16%	i	1%	?	-21%	?	-4%
CCOC(=O)CCc1ccc(NC(=O)/C=C/c2ccc([N+](=O)[O-])o2)cc1	10µM*	4.5µM*	-2	?	8.4µM*	3%	9.2µM*	13µM*	?	-31%
CCOc1ccc(N/C(N)=N/c2nc(C)cc(C)n2)cc1	-28%	?	-5	.	?	-5%	-28%	-26%	?	8%
COc1ccc2[nH]cc(C(=O)CN3CCCC(C)(C)C3)c2c1	-2%	3%	-1	9%	i	0%	.	.	.	.
COC(=O)C1(CC2CC(c3cccc(Br)c3)=NO2)CCN(C(=O)OC(C)(C)C)CC1 (configuration not stated)	-4%	?	-17	-23%	i	-13%	23µM*	?	?	51%
COc1cc(C2Oc3ccccc3C=C2[N+](=O)[O-])cc(OC)c1OC (configuration not stated)	5.6µM*	3.2µM*	3	.	16µM*	-4%	21µM*	18µM*	4.1µM*	?
